For 16 compounds, outcome and AC50 results are on record in PubChem BioAssay (EPA / NIEHS).

SMILES strings stand for the structures. Several values for one entry are separate records, joined by “and”; a condition that tells them apart may be missing. Equal values may be shown once. Records with an inconclusive call do not appear. Activity calls are given as the source filed them. How the source made its calls, unless noted: active means hit-call score of the fitted dose curve at least 0.9, where 1 is the maximum; inconclusive means response in the unintended direction; inactive means score below 0.9. Peptide text beside a SMILES is read from it.

Test [1] in a line: CCTE_Deisenroth_AIME_384WELL_CTox_Active: Cytotoxicity Assessment (CTOX) in CCTE's 384-well Estrogen Receptor Transactivation Assay with AIME metabolic competence (metabolism positive), Deisenroth Lab (AID 2284037).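 Further: chemicals first conditioned 2 h by alginate-bound induced rat liver S9 before cells; activity means signal loss indicating cell death.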 The method, boiled down:
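Chemicals pre-incubated 2 hours with alginate-immobilised phenobarbital/beta-naphthoflavone-induced male Sprague Dawley rat liver S9, then conditioned medium applied 24 hour to VM7Luc4E2 cells. Viability by fluorogenic protease substrate; 10-point series 0.002 - 200 uM.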

Test [2] has as its target Estrogen receptor (Homo sapiens) (UniProt P03372). Kind of test: CCTE_Deisenroth_AIME_384WELL_LUC_Inactive: CCTE's 384-well Estrogen Receptor Transactivation Assay without AIME metabolic competence (ERTA luciferase; metabolism negative), Deisenroth Lab (AID 2284038).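 Further: hits raise estrogen receptor luciferase signal so potencies reflect agonists.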 Summed up:
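Metabolism-negative mode: chemicals (10-point, 0.002–200 uM) held 2 h with alginate-water microspheres, then conditioned medium applied to VM7Luc4E2 cells for 24 h. Luciferase induction referenced to 17beta-estradiol.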

Test [3] in a line: CCTE_Shafer_MEA_dev_active_electrodes_number: CCTE's Neural Network Formation Assay for Number of Active Electrodes, Shafer Lab (AID 2284040).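 On AC50: potency for loss of active electrodes versus DMSO so lower counts are hits.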 Summed up: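 Primary rat cortical neurons on 16-electrode MEA wells, exposed from day 0 through day 12 with compound renewed at DIV 5 and 9 feeds. Active electrodes (mean firing ≥5 spikes/min) counted at DIV 5, 7, 9, 12; trapezoidal AUC across days, loss-of-signal versus DMSO.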

Test [4] has as its target Estrogen receptor (Homo sapiens) (UniProt P03372). Kind of test: CCTE_Deisenroth_AIME_384WELL_LUC_Shift: CCTE's 384-well Estrogen Receptor Transactivation Assay with AIME metabolic competence data shift (ERTA luciferase; difference in metabolism positive and negative), Deisenroth Lab (AID 2284041; active means hit-call score of the fitted dose curve at least 0.9, where 1 is the maximum; inactive means score below 0.9;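 further: shift is response with S9 minus without S9 so positive means metabolism raised ER signal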). Summed up:
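Chemicals (0.002–200 uM, 10 points) pre-incubated 2 h with alginate-encapsulated induced male Sprague Dawley rat liver S9 or S9-free, then medium applied 24 h to VM7Luc4E2 cells; luciferase. Endpoint is per-concentration difference, S9-positive minus negative.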

Test [5] in a line: CCTE_Shafer_MEA_dev_burst_rate: CCTE's Neural Network Formation Assay for Burst Rate, Shafer Lab (AID 2284042; active means hit-call score of the fitted dose curve at least 0.9, where 1 is the maximum; inactive means score below 0.9). Summed up:
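Rat primary cortical cultures on PEI/laminin MEA; compound from plating, re-dosed at DIV 5, 9 media change. Single-electrode bursts/recording length, well mean of active electrodes; AUC over DIV 5–12 recordings; loss-of-signal vs DMSO.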

The nature of test [6]: CCTE_Shafer_MEA_dev_bursting_electrodes_number: CCTE's Neural Network Formation Assay for Number of Bursting Electrodes, Shafer Lab (AID 2284043). Summed up: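 Primary rat cortical neurons plated on 16-electrode MEA wells, exposed from day 0 with compound renewed at DIV 5 and 9. Electrodes bursting ≥1 burst per 2 min counted on days 5, 7, 9 and 12; trapezoidal AUC across days, fitted for loss versus DMSO.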

Test [7] can be described thus: CCTE_Shafer_MEA_dev_per_burst_interspike_interval: CCTE's Neural Network Formation Assay for Burst Interspike Interval, Shafer Lab (AID 2284044; active means hit-call score of the fitted dose curve at least 0.9, where 1 is the maximum; inactive means score below 0.9;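 further: mean spike spacing inside bursts as AUC over recordings on days 5 7 9 12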). The method, boiled down:
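Rat cortical primary cultures, 16 electrodes/well; compound from plating, renewed with full media change DIV 5 and 9. Spikes via adaptive detector; per-burst ISI well-mean over active bursting electrodes; AUC of DIV 5/7/9/12 recordings; loss-direction fit vs DMSO.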

Test [8] in a line: CCTE_Shafer_MEA_dev_burst_duration_mean: CCTE's Neural Network Formation Assay for Mean Burst Duration, Shafer Lab (AID 2284045; active means hit-call score of the fitted dose curve at least 0.9, where 1 is the maximum; inactive means score below 0.9). The method, boiled down:
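Primary rat cortical neurons on 48-well 16-electrode MEA plates, exposed from day 0 with renewal at DIV 5 and 9; spontaneous activity recorded on days 5, 7, 9, 12. Well-mean burst duration across bursting electrodes, collapsed as trapezoidal AUC; DMSO baseline.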

Test [9] can be described thus: CCTE_Shafer_MEA_dev_interburst_interval_mean: CCTE's Neural Network Formation Assay for Mean Interburst Interval, Shafer Lab (AID 2284046; active means hit-call score of the fitted dose curve at least 0.9, where 1 is the maximum; inactive means score below 0.9;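 further: well-mean interburst interval of bursting electrodes as AUC over four recording days; curve fitted for decrease in interburst interval relative to DMSO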). The method, boiled down:
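Rat cortical neurons, 1.5 x 10^5 cells/well, 48-well MEA; compound from day 0 through DIV 12, media and treatment renewed DIV 5/9. Recordings DIV 5, 7, 9, 12; well-mean interburst interval → trapezoidal AUC, loss direction vs DMSO.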

A short description of test [10]: CCTE_Shafer_MEA_dev_inter_network_spike_interval_mean: CCTE's Neural Network Formation Assay for Mean Inter-network Spike Interval, Shafer Lab (AID 2284047; active means hit-call score of the fitted dose curve at least 0.9, where 1 is the maximum; inactive means score below 0.9). The method, boiled down: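 Primary rat cortical neurons on PEI-coated 48-well MEAs (16 electrodes/well) were exposed from plating day 0 to DIV 12, with dosing renewed at DIV 5 and 9. Recordings at DIV 5, 7, 9, 12 were collapsed by trapezoidal AUC, loss-of-signal fit vs DMSO.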

Test [11] is described as follows: CCTE_Shafer_MEA_dev_network_spike_number: CCTE's Neural Network Formation Assay for Number of Network Spikes, Shafer Lab (AID 2284048; active means hit-call score of the fitted dose curve at least 0.9, where 1 is the maximum; inactive means score below 0.9). The method, boiled down:
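Primary rat cortical neurons on PEI/laminin 48-well MEA plates, dosed from plating day 0 for 12 days, renewed at DIV 5 and 9. Network spike counts recorded DIV 5, 7, 9, 12, collapsed as trapezoidal AUC; DMSO baseline.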

Test [12] in a line: CCTE_Shafer_MEA_dev_network_spike_peak: CCTE's Neural Network Formation Assay for Mean Number of Electrodes in Network Spike, Shafer Lab (AID 2284049; active means hit-call score of the fitted dose curve at least 0.9, where 1 is the maximum; inactive means score below 0.9;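 on AC50: fitted for loss of signal meaning fewer electrodes in network spikes than DMSO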). The method, boiled down:
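Network-spike peak electrode count from recordings on days 5, 7, 9 and 12 was combined as trapezoidal area under the curve. Rat cortical cultures were treated continuously from plating, with compound renewed at each feed (DIV 5, 9); fits versus DMSO.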

Test [13] in a line: CCTE_Shafer_MEA_dev_spike_duration_mean: CCTE's Neural Network Formation Assay for Mean Spike Duration, Shafer Lab (AID 2284051; active means hit-call score of the fitted dose curve at least 0.9, where 1 is the maximum; inactive means score below 0.9;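 further: mean network spike duration pooled as area under curve over DIV 5 to 12 recordings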;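 on AC50: potency for a decrease in mean network spike duration versus DMSO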). Summed up:
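Rat cortical primary cultures, 48-well MEA (16 electrodes/well); compound from plating, renewed DIV 5, 9. Network spike duration (AxIS adaptive detector) recorded DIV 5/7/9/12, combined as trapezoidal AUC; loss direction vs DMSO.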

Test [14] can be described thus: CCTE_Shafer_MEA_dev_network_spike_duration_std: CCTE's Neural Network Formation Assay for Standard Deviation of Network Spike Duration, Shafer Lab (AID 2284052; active means hit-call score of the fitted dose curve at least 0.9, where 1 is the maximum; inactive means score below 0.9;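 further: area under curve of spike duration SD across recording days 5 to 12; hits are decreases in network spike duration SD versus DMSO vehicle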). The method, boiled down:
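Rat cortical cultures, 1.5 x 10^5 cells/well, exposed continuously from plating to DIV 12 with media/compound renewal at DIV 5, 9. Spontaneous activity recorded DIV 5/7/9/12, AxIS adaptive spike detector; AUC across days; negative direction vs DMSO.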

A short description of test [15]: CCTE_Shafer_MEA_dev_per_network_spike_spike_number_mean: CCTE's Neural Network Formation Assay for Mean Number of Spikes in a Network Spike, Shafer Lab (AID 2284053; active means hit-call score of the fitted dose curve at least 0.9, where 1 is the maximum; inactive means score below 0.9). Summed up: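 Rat cortical primary cultures on 48-well MEA; compound from day 0, re-dosed with full media change DIV 5, 9. Recorded DIV 5, 7, 9, 12; spikes in 0.05 s window at network-spike peak ÷ total network spikes; AUC; loss vs DMSO.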

A short description of test [16]: CCTE_Shafer_MEA_dev_per_network_spike_spike_percent: CCTE's Neural Network Formation Assay for Percent of Spikes in a Network Spike, Shafer Lab (AID 2284054; active means hit-call score of the fitted dose curve at least 0.9, where 1 is the maximum; inactive means score below 0.9). The method, boiled down:
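Rat primary cortical neurons were grown on 48-well MEA plates (16 electrodes/well), exposed from plating day 0 through day 12, with treatment renewed on DIV 5 and 9. Percent of spikes within 0.05 s network-spike peaks was measured, summarised as AUC across days 5, 7, 9, 12.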

Test [17] is described as follows: CCTE_Shafer_MEA_dev_LDH: CCTE's Lactate Dehydrogenase Assay for Cytotoxicity in the Neural Network Formation Assay, Shafer Lab (AID 2284068).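 Further: exposure for twelve days from plating with re-dosing on DIV 5 and 9.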 Summed up: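 Rat cortical primary neurons, MEA culture; dosing day 0–12, full medium plus compound exchange DIV 5, 9. Read-out: LDH enzyme activity, spectrophotometric. DMSO = negative control/baseline; signal loss → cytotoxicity.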

Test [18] in a line: CCTE_Deisenroth_AIME_384WELL_CTox_Inactive: Cytotoxicity Assessment (CTOX) in CCTE's 384-well Estrogen Receptor Transactivation Assay without AIME metabolic competence (metabolism negative), Deisenroth Lab (AID 2284039).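 Further: cell viability via live-cell protease substrate cleaved to fluorescent probe; cells exposed 24 h to medium preincubated 2 h with alginate-water beads without S9; loss of fluorescence signal means loss of viability.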 The method, boiled down:
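VM7Luc4E2 human breast cells received conditioned medium from a 2 h incubation of chemical with alginate-water microspheres (no S9), then were exposed 24 h. Viability was read as protease-substrate cleavage to a fluorescent probe; loss of signal was fitted bidirectionally over 0.002–200 uM.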

The test system of the next test is DIO2 (gene 1734). As to the kind of experiment: CCTE_GLTED_hDIO2: CCTE's human Deiodinase 2 (DIO2) Inhibition Assay, Great Lakes Toxicology and Ecology Division (GLTED) Lab (AID 2284050). Summed up: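 hDIO2 enzyme + test chem, 3 h → free iodide from substrate; step 2: Sandell-Kolthoff (Ce IV reduction by As, iodide-catalysed), spectrophotometric read. Triplicate plates; DMSO = baseline.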

The test system of another test is DIO3 (gene 1735). As to the kind of experiment: CCTE_GLTED_hDIO3: CCTE's human Deiodinase 3 (DIO3) Inhibition Assay, Great Lakes Toxicology and Ecology Division (GLTED) Lab (AID 2284055).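 Further: potency is for inhibition seen as loss of released iodide signal.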 Summed up:
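Absorbance from the Sandell-Kolthoff reaction reports iodide released by human DIO3 during a 3-hour incubation with chemical. Inhibition scored as signal loss against DMSO controls.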

Chain of Estrogen receptor (Homo sapiens) (P03372 whole entry, looked up): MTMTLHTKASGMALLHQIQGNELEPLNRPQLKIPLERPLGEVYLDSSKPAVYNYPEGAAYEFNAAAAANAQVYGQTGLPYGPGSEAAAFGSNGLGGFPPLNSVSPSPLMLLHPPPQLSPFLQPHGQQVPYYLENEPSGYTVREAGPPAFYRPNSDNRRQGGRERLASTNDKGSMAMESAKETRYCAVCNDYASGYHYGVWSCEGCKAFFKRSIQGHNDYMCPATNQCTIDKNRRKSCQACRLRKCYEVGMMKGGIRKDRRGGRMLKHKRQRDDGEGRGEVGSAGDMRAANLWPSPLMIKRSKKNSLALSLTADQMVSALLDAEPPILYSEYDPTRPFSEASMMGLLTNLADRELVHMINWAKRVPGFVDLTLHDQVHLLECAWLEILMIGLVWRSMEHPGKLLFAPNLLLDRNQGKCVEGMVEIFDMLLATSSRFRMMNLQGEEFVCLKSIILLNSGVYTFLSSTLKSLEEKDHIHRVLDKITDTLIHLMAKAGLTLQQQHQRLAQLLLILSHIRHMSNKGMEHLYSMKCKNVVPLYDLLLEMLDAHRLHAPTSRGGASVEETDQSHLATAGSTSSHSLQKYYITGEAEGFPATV

Broadly, the AC50 is the concentration at which the activity in the assay is half-maximal. With `CCCCNS(=O)(=O)c1ccccc1`, the outcome in test [1], in test [2], in test [3], in [4], in test [5] and in [6] was inactive. Further, the result in [7], in [8], in test [9], in test [10], in test [11] and in test [14] was inactive. The result in test [15], in test [16] and in test [17] was inactive. Further, the figures for the AC50 in [12] and in test [13] were 78.5 µM (active) and 50.5 µM (active), respectively.

As to `CC(CCC(=O)O)(c1ccc(O)cc1)c1ccc(O)cc1`, the compound was called inactive in test [1] and in test [18]. In addition, the AC50 was 71.4 µM (active) in test [2] and 20.7 µM (active) in [4].

`C=C[C@@]1(C)CC(=O)[C@]2(O)[C@@]3(C)[C@@H](O)CCC(C)(C)[C@@H]3[C@H](O)[C@H](OC(C)=O)[C@@]2(C)O1`: in test [1], the AC50 was 19.8 µM (active). The outcome in test [2], in [18] and in test [4] was inactive.

`CCCCCC[C@@H](O)C/C=C\CCCCCCCC(=O)OCC(O)CO` (some centres undefined): the compound was called inactive in test [1], in [2], in [18] and in test [4].

Take `CCCCC/C=C\C/C=C\CCCCCCCC(=O)O`: the compound was classed as inactive in test [1], in [2], in [18] and in [4]. For the same compound, the concentration at half-maximal activity (AC50) with DIO2 (gene 1734) was 36.8 µM (active); in the test on DIO3 (gene 1735) it was 16.9 µM (active).

Regarding `CCCCCC(=O)OCC`, the outcome in [1], in test [2] and in test [4] was inactive. In test [18], the AC50 was 19.8 µM (active).

As for `CCC1COC(=O)O1` (centres undefined), the compound was called inactive in [1], in test [2], in [18] and in test [4].

Turning to `N#Cc1ccc(C(c2ccc(C#N)cc2)n2cncn2)cc1`, the call in test [1], in test [2], in [18] and in [4] was inactive.

With `CCCCCCCCCC(C)=O`, the outcome in test [1], in [2], in [18] and in test [4] was inactive.

`C=C1C[C@H]2[C@@H]3C=C(C)C4=CC(=O)CC[C@]4(C)[C@H]3CC[C@]2(C)[C@@]1(OC(C)=O)C(C)=O`: the compound was classed as inactive in test [1], in test [2], in test [18] and in [4].

With `COC(=O)[C@H](Cc1ccccc1)NC(=O)[C@@H](N)CC(=O)O` (H-Asp-Phe-OMe), the result in test [1], in test [2], in test [3], in test [4], in test [5] and in test [7] was inactive. The outcome in test [8], in test [9], in test [10], in test [11], in [12] and in [13] was inactive. The compound was classed as inactive in test [14], in test [15], in [16] and in [17].

`C[N+](C)(C)CCCNS(=O)(=O)C(F)(F)C(F)(F)C(F)(F)C(F)(F)C(F)(F)C(F)(F)C(F)(F)C(F)(F)F`: the AC50 in [3] was 1.13 µM (active) and 1.65 µM (active); in [17], 15 µM (active).

`Cc1c(C(=O)c2c[nH]n(C)c2=O)ccc(S(C)(=O)=O)c1C1=NOCC1`: the outcome in test [3] was inactive.

Take `O=C(O)c1cc(O)c2ccccc2c1O`: the half-maximal activity concentration (AC50) is 51 µM (active) in the test with DIO2 (gene 1734) and 54.1 µM (active) in the test with DIO3 (gene 1735).

Turning to `CCCCCCCOC(=O)c1ccc(O)cc1`, the values for the AC50 with DIO2 (gene 1734) and in the test with DIO3 (gene 1735) were 106 µM (active) and 80.8 µM (active), respectively.

Regarding `Cc1noc(NS(=O)(=O)c2ccc(N)cc2)c1C`, in test [17], the compound was called inactive.
